# According to PubChem BioAssay AID540364 (The Scripps Research Institute Molecular Screening Center, 2011):
# About 2,000 (0.56%) of roughly 360,000 compounds were called active.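 Rule for the calls: active = activation above the average of all compounds screened plus 3 SD, cutoff fixed separately per campaign (cut at about 7.5% in these data); inactive = the rest.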 Shown is part of a subset that was picked to be rich in actives.
# Experiment: FXN promoter activators, primary screen, cell-based, luciferase luminescence, HEK293 lucGAA850 (AID 540364);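 note: 0% = DMSO wells and 100% = 10 µM SAHA wells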
# Conditions: HEK293 lucGAA850 FXN promoter luciferase reporter, 24 h; at 6 µM; active compounds read high; percent of 10 µM SAHA response
row,SMILES,activation
1,CCOc1ccc(NC(=S)N2CCCCCC2)cc1,1.3% (inactive)
2,COc1cc(/C=C2\Oc3ccc(C#Cc4ccc(O)cc4)cc3C2=O)cc(OC)c1,-0.08% (inactive)
3,CCCc1c(C(=O)O)cnn1-c1ccc(Cl)cc1,-0.1% (inactive)
4,COc1cc(S(=O)(=O)N2CCN=C2c2ccccc2)ccc1Cl,2.5% (inactive)
5,COc1cc(/C=N/Nc2nc3ccccc3s2)ccc1O,8.92% (active)
6,N#CC1=C(SCc2ccc(C#N)cc2)N=C(N)C(c2nc(-c3ccccc3)cs2)C12CCCCC2 (stereo not drawn),9.79% (active)
7,Nc1ccc(C(=O)Nc2ccccc2N)cc1,13.5% (active)
8,O=[N+]([O-])c1ccccc1OCCCCN1CCCCC1,1.12% (inactive)
9,COc1ccc(-c2cc3nc(NCCOc4ccccc4)ccn3n2)cc1,0.64% (inactive)
10,CSc1ccc(CN2CCC2(C)C(=O)NCc2ccccc2Br)cc1 (stereo not drawn),0.95% (inactive)
11,Cc1ccc(NC(=O)c2sc3nc(N)c(C#N)cc3c2N)cc1,9.04% (active)
12,COc1ccc(N2C(=O)CNC2=S)cc1,-3.02% (inactive)
13,CCOC(=O)C1=C(O)/C(=C/c2ccc(OCC(=O)Nc3ccc(C)cc3)cc2)N=C1C,-1.6% (inactive)
14,O=C(CC1NCCc2ccccc21)Nc1cccc(Cl)c1 (stereo not drawn),7.89% (active)
15,Cc1ccc(NC(=O)C(CC(=O)O)C2CCCO2)c(C)c1 (stereo not drawn),0.8% (inactive)
16,CC(C)CC(=O)N/C(N)=N/c1nc2ccccc2s1,4.47% (inactive)
17,CCc1ccc(N(C(=O)c2csnn2)C(C(=O)NC2CCCCC2)c2cccnc2)cc1 (stereo not drawn),-1.27% (inactive)
18,COc1ccc(-n2cc(-c3ccccc3)c3c(=S)nc[nH]c32)cc1,8.54% (active)
19,CC(=O)c1cnc(-c2ccccc2)s1,-1.26% (inactive)
20,O=C1[C@H]2[C@@H](c3ccc(C(F)(F)F)cc3)N[C@]3(CCCN(Cc4ccc(Cl)cc4)C3=O)[C@H]2C(=O)N1Cc1ccccc1,-7.53% (inactive)
21,COc1ccc(CCNC(=O)C(=O)NCC2OCCN2S(=O)(=O)c2ccc(F)cc2)cc1OC (stereo not drawn),-0.5% (inactive)
22,Oc1cccc2cc(-c3ccncc3)cnc12,2.66% (inactive)

row,SMILES,activation
1,COc1ccc(C2CC(=O)Nc3sc(=N)c4c(N)c(C#N)c(N)nc4c32)cc1OC (stereo not drawn),5.47% (inactive)
2,CC(C)(C)NC(=O)C(c1ccco1)N(Cc1ccc2c(c1)OCO2)C(=O)Cn1nnc2ccccc21 (stereo not drawn),-3.64% (inactive)
3,CCCCCCCCCCCCN1[C@@H](CC(C)=O)c2cc(F)cc(F)c2S1(=O)=O,0.59% (inactive)
4,CCOC(=O)C1(C)CCCN(C(=O)c2cccc(Cl)c2)C1 (stereo not drawn),-0.57% (inactive)
5,O=C(/C=C/Nc1ccccc1)c1cnc(-c2ccccc2)s1,-1.96% (inactive)
6,Cc1ccc(NC(=O)c2ccc(Oc3ncccn3)cc2)cc1,3.47% (inactive)
7,CCC(=O)NC(=Nc1nc2ccccc2s1)NC(=O)CC,8.95% (active)
8,CC(C)Oc1ccc(C(CC(=O)N2CCOCC2)C(C)C)cc1 (stereo not drawn),2.86% (inactive)
9,COc1cccc(-c2ccc(C#N)c(SCC(=O)NCCc3ccc(Cl)cc3)n2)c1,1.81% (inactive)
10,COc1ccc(-c2csc(Nc3ccc(O)cc3)n2)cc1,8.06% (active)
11,Cc1ccc(SC(CC(=O)c2ccc(C(C)(C)C)cc2)C(=O)O)cc1 (stereo not drawn),9.01% (active)
12,CCOC(=O)c1ccc(-c2ccc3ncnc(N(C)Cc4sccc4C)c3c2)o1,4.4% (inactive)
13,Cc1oc2c(F)c(F)c(F)c(F)c2c1S(=O)(=O)Nc1cccc(C(F)(F)F)c1,-1.14% (inactive)
14,Cc1ccc(N=C2SCCCN2C(=O)c2cccc(N3C(=O)CCC3=O)c2)cc1Cl,-0.64% (inactive)
15,CC(=O)Nc1cccc(-c2nc3ccccc3s2)c1C,1.28% (inactive)
16,O=C(CNCCC1=CCCCC1)Nc1ccccc1N1CCCCCC1,-0.31% (inactive)
17,Cc1nn(CC(=O)Nc2ccc3c(c2)nc(CN2CCCCC2)n3C)c(=O)c2ccccc12,-1.92% (inactive)
18,CCN(C[C@H]1N[C@@](CC)(C(=O)OC)[C@H]2C(=O)N(Cc3ccccc3)C(=O)[C@@H]12)S(=O)(=O)c1ccc(C(F)(F)F)cc1,15.9% (active)
19,COc1cccc2cc(/C(C)=N/NC(=O)c3ccco3)oc12,3.55% (inactive)
20,CCC(C)N1C(=S)SC(C)(C)C1N(O)C(=O)NC1CCCCC1 (stereo not drawn),0.24% (inactive)
21,CCC1C(=O)c2ccccc2N(C)C1=O (stereo not drawn),0.11% (inactive)
22,Cc1ccc(C(=O)NNc2ncnc3ccccc23)cc1,7.73% (active)

row,SMILES,activation
1,Cc1nc(SCc2ccc(F)cc2)c([N+](=O)[O-])[nH]1,0.83% (inactive)
2,Cc1c(NC(=O)CSc2cccc3cccnc23)c(=O)n(-c2ccccc2)n1C,2.68% (inactive)
3,CCOc1cc2[nH]c(=O)n(CCC(=O)NCc3ccc(OC)cc3)c(=O)c2cc1OCC,0.9% (inactive)
4,COc1ccccc1N1CCN(C(=O)C(=O)N/N=C/c2ccccc2F)CC1,-1.01% (inactive)
5,COCOCCn1cc(CN2CCS(=O)(=O)N(Cc3ccc(-c4ccccc4)cc3)C(CC(C)C)C2=O)nn1 (stereo not drawn),-0.25% (inactive)
6,COc1cc(C=NC2CCCCC2)ccc1O,-0.66% (inactive)
7,Cc1ccc2cc(/C=N/NC(=O)[C@@H]3CCCN3)c(Cl)nc2c1,0.79% (inactive)
8,C[C@H]([C@@H](O)[C@@H](O)[C@@H](C)C(C)(C)C)[C@H]1CC[C@H]2C3CC[C@H]4C[C@H](OS(=O)(=O)O)[C@@H](OS(=O)(=O)O)C[C@]4(C)[C@H]3CC[C@]12C (stereo partly drawn),-1.51% (inactive)
9,CCOC(=O)C1CCN(C(=O)Cn2nc(C)c3c(C)n(-c4ccccc4)nc3c2=O)CC1,-0.2% (inactive)
10,CC(C)CCC(C)NC(=O)c1ccc2nccnc2c1 (stereo not drawn),9.19% (active)
11,CC1(C(=O)NCc2ccc3c(c2)OCO3)CCN1C(=O)Cc1cccc2ccccc12 (stereo not drawn),0.09% (inactive)
12,CC1(C(=O)NS(=O)(=O)c2ccccc2Cl)CCN1C(=O)c1cccc(F)c1 (stereo not drawn),1.46% (inactive)
13,Cc1ccc(OCCCCc2c(C)n[nH]c2C)cc1,0.87% (inactive)
14,CN(c1ccccc1)c1nc(N)c([N+](=O)[O-])c(NCc2ccco2)n1,6.64% (inactive)
15,CCCCNC(=O)N(O)C1N(/N=C/c2ccccc2O)C(=S)SC1(C)C (stereo not drawn),14.4% (active)
16,COCCNc1ncnc2c1ncn2[C@H]1CN(CCN2CCOCC2)C[C@@H](CO)O1,0.56% (inactive)
17,COc1ccc(N(CCC#N)S(=O)(=O)c2ccc(Cl)cc2)cc1,9.52% (active)
18,CCOc1ccccc1NS(=O)(=O)c1cc2c3c(c1)C(C)C(=O)N3CCC2 (stereo not drawn),3.36% (inactive)
19,CN(C)CCNC(=O)c1ccc(Cl)c2cc3ccccc3nc12,22.7% (active)
20,CCOC(=O)c1[nH]c2ccc(C)cc2c1N=C(C)N(C)C,2.12% (inactive)
21,c1ccc(-c2c[nH]c(-c3ccccc3)c2)cc1,1.7% (inactive)
22,O=C(NCCCNC(=O)c1ccccc1Cl)c1cnccn1,1.82% (inactive)

row,SMILES,activation
1,Cc1ccc(-c2nnc(-n3nnc4ccccc43)c3ccccc23)cc1,3.17% (inactive)
2,COc1ccc(/C=C/C(=O)Nc2ccc(C34CC5CC(CC(O)(C5)C3)C4)cc2)cc1OC,7.97% (active)
3,CCOc1ccc(N2C(=O)/C(=C/c3ccc(C)o3)N(C)C2=S)cc1,4.15% (inactive)
4,CN(C)C(CNC(=O)c1cc(Br)c(Br)s1)c1ccco1 (stereo not drawn),0.51% (inactive)
5,Cc1cc(NC(=O)Nc2ccccc2[N+](=O)[O-])no1,3.8% (inactive)
6,COc1cc(OC)cc(C(=O)NCCCn2ccnc2)c1,1.13% (inactive)
7,O=C(CC1NCCNC1=O)Nc1cc(Cl)cc(Cl)c1 (stereo not drawn),1.12% (inactive)
8,CCOc1ccc(NC(=O)CN(C)C(=O)COc2cccc(CC)c2)cc1OCC,0.68% (inactive)
9,COc1ccc(C2Nc3ccccc3C(=O)N2c2ccc(Cl)cc2)cc1Cn1cc([N+](=O)[O-])cn1 (stereo not drawn),10.7% (active)
10,Cc1ccc(CC2(C)C(=O)Nc3ccc(OC(F)(F)F)cc32)cc1 (stereo not drawn),-1% (inactive)
11,CSc1nsc(SCC(=O)Nc2cc(C(=O)O)ccc2C)n1,0.88% (inactive)
12,CCCOP(=O)(c1ccc(N(C)C)cc1)C(O)c1cc(OC)c(OC)c(OC)c1 (stereo not drawn),0.98% (inactive)
13,CNc1nc(Nc2ccc(C)c(Cl)c2)nc(N)c1[N+](=O)[O-],17.5% (active)
14,CNC(=O)c1ccc(CN(C)C(=O)c2cc(C3CC3)nc3c2cnn3C(C)C)cc1,1.69% (inactive)
15,CN1CCCc2cc(C#N)c(=O)[nH]c21,-0.22% (inactive)
16,O=S(=O)(c1ccccc1)N1CCc2ccccc21,1.28% (inactive)
17,CCc1ccc(N(CC(=O)NCc2cccnc2)S(=O)(=O)c2ccccc2)cc1,-0.07% (inactive)
18,Cc1cc(=O)oc(C)c1C(=O)NCCN(C)Cc1ccccc1,1.1% (inactive)
19,COc1ccc(/C=C/C(=O)c2c(O)cc(OC)cc2OC)cc1,1.23% (inactive)
20,Oc1ccccc1-c1cc(-c2ccc(Cl)cc2)n[nH]1,8.31% (active)
21,O=C(CC1C(=O)NCCN1C(=O)c1ccc([N+](=O)[O-])cc1)Nc1cccc(Cl)c1 (stereo not drawn),0.62% (inactive)
22,CC(OC(=O)CCC(=O)c1ccccc1)C(=O)Nc1ccc(F)cc1 (stereo not drawn),0.37% (inactive)
